# Measured values from the supplement of paper PMC7366291.
# Counter-ions that a name gives are not always drawn. ± gives the standard deviation or the standard deviation of the averaged measurements.
# Columns and labels:
# Settings in all cases: 25 µM; exposure: 24-48 hpf
# [1] = tested on: Danio rerio Tg(wt1b:EGFP) embryo, pronephros; experiment: glomerular separation, fold change vs DMSO control; higher = glomeruli further apart (abnormal)
# Method in brief: (§1)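 In HEPES-buffered E3 with 0.003% PTU and 0.5% DMSO, dechorionated Tg(wt1b:EGFP) zebrafish embryos were exposed to 25 μM compound from 24 to 48 hpf at 28.5°C. Pronephroi were then imaged dorsally at 470 nm in 10 z-slices, in 96-well plates filled with agarose. On maximum projections, a Fiji macro turned 16 manually placed reference points into distances and angles, and values more than 2 SD from the feature mean were excluded. Features are fold changes relative to the mean of DMSO-treated embryos from the same day.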
# [2] = tested on: Danio rerio Tg(wt1b:EGFP) embryo, pronephros; experiment: glomerular width (mean of left and right), fold change vs DMSO control; higher = wider glomerulus
# Method in brief: as §1
# [3] = tested on: Danio rerio Tg(wt1b:EGFP) embryo, pronephros; experiment: fraction of imaged embryos annotated as normal kidney; higher = less nephrotoxic; extreme values may be limits of the assay
# Method in brief: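 The read-out is the proportion of embryos in each treatment manually annotated as normal-kidney. Exposure ran from 24 to 48 hpf at 28.5°C in 12-well plates, using dechorionated Tg(wt1b:EGFP) zebrafish embryos in 5 mM HEPES-buffered E3 with 0.003% PTU, 0.5% DMSO and 25 μM compound. For imaging, larvae were anaesthetised with tricaine, positioned dorsally in agarose-filled 96-well plates and captured by widefield fluorescence (470 nm, 10 z-slices), with scoring done on maximum projections.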
# [4] = tested on: Danio rerio Tg(wt1b:EGFP) embryo, pronephros; experiment: pronephric angle neck segment to proximal convoluted tubule (mean of left and right), fold change vs DMSO control; higher = larger pronephric angle
# Method in brief: as §1
Structure (SMILES),glomerular separation [1],glomerular width [2],fraction of imaged embryos annotated as normal kidney [3],pronephric angle neck segment [4]
Nc1nc(Cl)nc2c1ncn2[C@H]1C[C@H](O)[C@@H](CO)O1 [Cladribine],0.896 ± 0.38,0.945 ± 0.021,0.909,1.005 ± 0.0066
COc1ccc(C(Cl)=C(c2ccc(OC)cc2)c2ccc(OC)cc2)cc1 [Chlorotrianisene],0.709 ± 0.16,1.028 ± 0.007,1,0.953 ± 0.013
CCC1(C)CC(=O)NC1=O (stereo not drawn) [Ethosuximide],0.979 ± 0.37,1.07 ± 0.029,0.833,0.972 ± 0.013
CC(C(=O)O)c1cccc(Oc2ccccc2)c1 (stereo not drawn) [Fenoprofen calcium salt dihydrate],3.89 ± 1.7,0.88 ± 0.059,0,1.55 ± 0.027
CCn1cc(C(=O)O)c(=O)c2cc(F)c(N3CCNCC3)nc21 [Enoxacin],0.719 ± 0.29,0.9596 ± 0.0034,0.727,1.06 ± 0.017
COc1ccc(C[C@@H]2c3cc(OC)c(OC)cc3CC[N@+]2(C)CCC(=O)OCCCCCOC(=O)CC[N@@+]2(C)CCc3cc(OC)c(OC)cc3[C@H]2Cc2ccc(OC)c(OC)c2)cc1OC [Cisatracurium besylate],0.571 ± 0.3,1.21 ± 0.0036,0.833,0.984 ± 0.035
CCN(CC)Cc1cc(Nc2ccnc3cc(Cl)ccc23)ccc1O [Amodiaquin dihydrochloride dihydrate],0.602 ± 0.18,0.999 ± 0.012,0.917,0.957 ± 0.016
COc1ccc(-c2cc(=S)ss2)cc1 [Anethole-trithione],1.04 ± 0.42,0.886 ± 0.027,0.909,1.04 ± 0.066
C[C@]12CC[C@@H]3c4ccc(OS(=O)(=O)O)cc4CC[C@H]3[C@@H]1CCC2=O [Estropipate],1.27 ± 0.59,0.95203 ± 0.00068,0.75,1.02 ± 0.012
CC[C@H]1OC(=O)[C@H](C)[C@@H](O[C@H]2C[C@@](C)(OC)[C@@H](O)[C@H](C)O2)[C@H](C)[C@@H](O[C@@H]2O[C@H](C)C[C@H](N(C)C)[C@H]2O)[C@](C)(O)C[C@@H](C)CN(C)[C@H](C)[C@@H](O)[C@]1(C)O [Azithromycin],0.933 ± 0.41,0.945 ± 0.022,1,1.012 ± 0.0055
CCN1C(=O)NC(c2ccccc2)C1=O (stereo not drawn) [Ethotoin],0.796 ± 0.17,0.998 ± 0.037,0.917,0.942 ± 0.014
CCOC(=O)C1=C(C)NC(C)=C(C(=O)OC)C1c1cccc([N+](=O)[O-])c1 (stereo not drawn) [Nitrendipine],5.49 ± 1,0.6357 ± 0.0031,0,1.29 ± 0.044
CC1(C)S[C@@H]2[C@H](NC(=O)[C@H](N)c3ccc(O)cc3)C(=O)N2[C@H]1C(=O)O [Amoxicillin],1.13 ± 0.42,0.961 ± 0.046,0.833,1.04 ± 0.074
CC[C@H](C)C(=O)O[C@H]1C[C@@H](C)C=C2C=C[C@H](C)[C@H](CC[C@@H]3C[C@@H](O)CC(=O)O3)[C@H]21 [Lovastatin],5.64 ± 2.1,0.622 ± 0.012,0,1.54 ± 0.057
Cc1cc(=O)n(-c2ccccc2)n1C [Antipyrine],1 ± 0.28,0.98 ± 0.024,0.667,1 ± 0.043
CO[C@@]1(NC(=O)CSCC#N)C(=O)N2C(C(=O)O)=C(CSc3nnnn3C)CS[C@@H]21 [Cefmetazole sodium salt],0.79 ± 0.16,1.004 ± 0.0038,0.917,0.944 ± 0.042
CC(=O)OCC(=O)[C@@]1(O)[C@H](C)C[C@H]2[C@@H]3CCC4=CC(=O)C=C[C@]4(C)[C@@]3(F)[C@@H](O)C[C@@]21C [Dexamethasone acetate],1 ± 0.25,1.252 ± 0.0072,1,1.02 ± 0.034
CS(=O)(=O)Nc1ccc([N+](=O)[O-])cc1Oc1ccccc1 [Nimesulide],3.39 ± 1.9,0.837 ± 0.056,0,1.38 ± 0.071
"CC(C)NCC(O)c1cc(O)cc(O)c1 (stereo not drawn) [Metaproterenol sulfate, orciprenaline sulfate]",1.08 ± 0.74,1.02 ± 0.014,0.909,1.08 ± 0.07
CN(C)CCC(c1ccc(Br)cc1)c1ccccn1 (stereo not drawn) [Brompheniramine maleate],0.985 ± 0.22,1.04 ± 0.065,1,1.05 ± 0.056
CC(=O)O[C@]1(C(C)=O)CC[C@H]2[C@@H]3C=C(C)C4=CC(=O)CC[C@]4(C)[C@H]3CC[C@@]21C [Megestrol acetate],1.27 ± 0.82,0.864 ± 0.029,0.917,0.9907 ± 0.0078
N=C(N)NC(=O)Cc1c(Cl)cccc1Cl [Guanfacine hydrochloride],0.827 ± 0.15,1.08 ± 0.1,0.583,0.978 ± 0.025
CC(=O)c1ccc2c(c1)N(CCCN1CCC(CCO)CC1)c1ccccc1S2 [Piperacetazine],0.868 ± 0.28,0.976 ± 0.023,0.833,1.01 ± 0.081
O=C(COc1ccc(Cl)cc1)N1CCN(Cc2ccc3c(c2)OCO3)CC1 [Fipexide hydrochloride],1.26 ± 0.55,0.86 ± 0.031,0.75,1.24 ± 0.11
CC(=O)O[C@]1(C(C)=O)CC[C@H]2[C@@H]3C=C(C)C4=CC(=O)CC[C@@H]4[C@H]3CC[C@@]21C [Nomegestrol acetate],1.02 ± 0.29,0.953 ± 0.054,0.909,1.131 ± 0.0084
CCC1NC(=O)c2cc(S(N)(=O)=O)c(Cl)cc2N1 (stereo not drawn) [Quinethazone],0.951 ± 0.37,1.05 ± 0.063,0.909,1.04 ± 0.027
CC[C@H]1OC(=O)[C@H](C)[C@@H](O[C@H]2C[C@@](C)(OC)[C@@H](O)[C@H](C)O2)[C@H](C)[C@@H](O[C@@H]2O[C@H](C)C[C@H](N(C)C)[C@H]2O)[C@](C)(O)C[C@@H](C)C(=O)[C@H](C)[C@@H](O)[C@]1(C)O [Erythromycin],1.19 ± 0.74,1.042 ± 0.0044,0.818,0.9494 ± 0.0015
